Measured values published in PubChem BioAssay (NCATS).
Where “and” joins values, the source holds several entries; their conditions need not be identical. Identical values can stand only once. Records with an inconclusive call do not appear. Some structures have more than one record in an assay (separate samples or runs), and their calls can disagree. Calls of active or inactive are those of the source. Unless noted, calls come from the whole dose curve; as a rule, active = well fitted curve in the direction sought with a large enough effect; inconclusive = small, poorly fitted or top-dose-only effect, or another doubt; inactive = no such curve, though single readings can be large; an effect the other way counts as inactive or inconclusive.

Columns and labels:
[1] = qHTS assay for small molecule agonists of the antioxidant response element (ARE) signaling pathway (AID 651741; active = well fitted activation curve with a large enough effect in the signal ratio; the % refers to the signal ratio; note: potency is the fitted concentration of half-maximal effect; for activation: % of control where 0% means no effect)
How it was run: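 HepG2 ARE-bla cells plated at 2,000 cells/well and incubated 5 h at 37 C/5% CO2 received 23 nL compound in DMSO. After 16 h at 37 C, LiveBLAzer B/G FRET substrate was applied for 2 h at room temperature and fluorescence read.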

[2] = qHTS assay for small molecule activators of the nuclear factor-kappa B (NF-kB) signaling pathway (AID 651749; active = well fitted activation curve with a large enough effect in the signal ratio; the % refers to the signal ratio; note: % of control where 0% means no effect); settings: NF-kB-bla ME-180 cells, beta-lactamase FRET ratio, 16 h; stronger effect = higher value
How it was run: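 Incubation lasted 16 hr at 37C in 5% CO2 after 23 nL compound addition to ME-180 NF-kB-bla cells. Activation appears as beta-lactamase-mediated FRET loss.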

[3] = qHTS assay for environmental chemicals that activate the Aryl hydrocarbon Receptor (AhR) signaling pathway (AID 651777); settings: 1A2-DRE human hepatoma cells, luciferase, 24 h; activation: stronger effect = higher value; note: nearly all actives have a fitted effect of over 15% in size; note: potency is the fitted concentration of half-maximal effect; for activation: % of control where 0% means no effect
How it was run: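 Luminescence read-out: One-Glo added for 30 min at RT after 24 hr compound treatment (37 C, 5% CO2) of human hepatoma cells expressing a DRE/CYP1A2 promoter–luciferase reporter; increased signal indicates AhR activation.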

[4] = target: Peroxisome proliferator-activated receptor alpha (Homo sapiens) (UniProt Q07869); test: qHTS assay for small molecule agonists of the peroxisome proliferator-activated receptor alpha (PPARalpha) signaling pathway (AID 651778); settings: PathHunter PPARalpha complementation, chemiluminescence, 6 h; stronger effect = higher value; note: % of control where 0% means no effect
How it was run: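 Enzyme-fragment complementation assay in which ligand-bound PPARalpha translocates and forms an active enzyme that generates chemiluminescence. Cells were plated overnight, exposed to compound for 6 hr at 37 C, and then given detection reagent for 60 min at room temperature.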

[5] = qHTS assay for small molecule activators of the p53 signaling pathway (AID 651743; active = well fitted activation curve with a large enough effect in the signal ratio, not every such curve was filed as active; the % refers to the signal ratio; note: potency is the fitted concentration of half-maximal effect; for activation: % of control where 0% means no effect); settings: HCT-116 p53RE-bla, beta-lactamase FRET ratio, 16 h; activation: stronger effect = higher value
How it was run: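 HCT-116 p53RE-bla, 4,000 cells/well; 5 h settle; cpd/DMSO 16 h, 37 C; LiveBLAzer B/G 2 h RT; fluorescence intensity.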

[6] = target: Tumor necrosis factor (Homo sapiens) (UniProt P01375); test: qHTS assay to identify small molecules that stimulate Tumor Necrosis Factor-alpha (TNF-alpha) secretion (AID 651757; active = well fitted curve in the direction sought with a large enough effect in the signal ratio; the % refers to the signal ratio; note: 0% is about no effect)
How it was run: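 Secreted TNF-alpha from compound-treated THP-1 cells (17 hrs, 37 C) was quantified with a homogeneous time-resolved fluorescence antibody assay.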

[7] = qHTS assay to identify small molecules that stimulate interleukin-8 (IL-8) secretion (AID 651758; active = well fitted activation curve with a large enough effect in the signal ratio; the % refers to the signal ratio; note: 0% is about no effect)
How it was run: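 THP-1 cells (2000/well) exposed to compound 16 h at 37 C; secreted IL-8 then detected by HTRF with cryptate- and XL665-labelled anti-IL-8 antibody pair after 1-3 h at room temperature.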

[8] = target: Nuclear receptor ROR-gamma (Homo sapiens) (UniProt P51449); test: qHTS assay for small molecule antagonists of the retinoid-related orphan receptor gamma (ROR-gamma) signaling pathway (AID 651802); note: nearly all actives have a fitted effect of over 60% in size; note: potency is the fitted concentration of half-maximal effect
How it was run: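 Antagonism is scored as a fall in luminescence from a RORE-luciferase reporter in CHO cells expressing ROR under a TET-inducible promoter, measured 16hr after doxycycline induction in the presence of compound.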

[9] = qHTS assay for small molecule disruptors of the mitochondrial membrane potential - 1 hr assay (AID 651754; calls by dose curve; note: nearly all actives have a fitted effect of over 35% in size; note: potency is the fitted concentration of half-maximal effect)
How it was run: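 Steps: seed HepG2 cells and let attach overnight; pin-transfer compound or vehicle; incubate 1 hr at 37C; add Mito-MPS dye for 30 min; read two-channel fluorescence for monomer and aggregate forms.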

[10] = qHTS assay for small molecule disruptors of the mitochondrial membrane potential - 5 hr assay (AID 651755; calls by dose curve; note: nearly all actives have a fitted effect of over 40% in size; note: potency is the fitted concentration of half-maximal effect)
How it was run: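 HepG2 cells (2,000/well), attached overnight, exposed to compound 5 hr at 37C, then Mito-MPS dye 30 min. Fluorescence read for monomers (490/535 nm) and aggregates (540/590 nm).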

[11] = target: Arylsulfatase A (Homo sapiens) (UniProt P15289); test: qHTS screen for enhancers of Arylsulfatase A (ASA1): LOPAC Validation Assay (AID 720538); note: 0% is about no effect
How it was run: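 Cell-based enhancement test: residual ASA activity in SV40-transformed I179S patient fibroblasts is measured by pNCS turnover (0.5mM final, 14h, room temperature) following 48h compound incubation; higher fluorescence indicates activation.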

[12] = Cell Proliferation Assay against the TMD8 Cell Line (AID 651645); settings: TMD8 DLBCL cell line proliferation/viability; at 46.1 µM (top of the series);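 note: cells exposed to compound for 48 h before reading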
How it was run: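 Cell viability of the ABC DLBCL line TMD8 is measured by CellTiter-Glo luminescence following a 48-hour incubation with compound. Percent activity uses DMSO as 100% and 9.2 uM bortezomib (final) as 0%.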

[13] = Cell Proliferation Assay against the HBL1 Cell Line (AID 651646); settings: HBL1 DLBCL cells; at 46.1 µM (top of the series);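 note: cells exposed to compound for 48 h before reading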
How it was run: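 HBL1 ABC DLBCL cells, 500/well in RPMI with 5% FBS, treated for 48 h at 37C. Viability read by CellTiter-Glo luminescence, normalized to DMSO as 100% and 9.2 uM bortezomib as 0%.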

[14] = Cell Proliferation Assay against the TMD8 Cell Line (Caspase readout at 16 hrs) (AID 651712)
How it was run: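 TMD8 cells in RPMI with 5% FBS were treated with compound for 16 h at 37 C, then caspase 3/7 activation was read by Caspase-Glo luminescence. Percent activity was scaled to DMSO (0%) and 9.2 uM bortezomib final (100%).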

[15] = target: Tyrosine-protein kinase Yes (Homo sapiens) (UniProt P07947); test: qHTS for small molecule inhibitors of Yes1 kinase: Primary Screen (AID 686947);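 note: plate controls were DMSO with enzyme for no effect and no-enzyme DMSO wells for full effect; nearly all actives have a fitted effect of over 60% in size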
How it was run: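 ADP-Glo luminescence readout; final 4 nM Yes1, 0.1 mM ATP, 0.3 mg/mL poly(E4Y), Tris pH 7.5, MgCl2, DTT, Brij-35. 20 min compound preincubation, 60 min reaction at RT. Normalized to DMSO wells with and without enzyme.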

[16] = qHTS for small molecule inhibitors of Yes1 kinase: Counter Assay (AID 686950);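 note: no kinase present so only ADP-Glo detection of a fixed ADP amount is tested; luminescence from ADP-Glo reporting ADP in a fixed ATP and ADP mixture; 0% = DMSO wells with ATP plus ADP and -100% = ATP-only wells without ADP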
How it was run: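 Enzyme-free detection counter-screen: compounds preincubated 20 min in buffer, then 0.08 mM ATP plus 0.02 mM ADP added for 60 min at room temperature; ADP-Glo luminescence. Buffer 50 mM Tris pH 7.5, 10 mM MgCl2, 150 mM NaCl; normalized to ATP+ADP and ATP-only controls.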

[17] = Cell Proliferation Assay against the TMD8 Cell Line (Caspase readout at 8 hrs) (AID 651713)
How it was run: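 Percent activity derived from Caspase-Glo signal, DMSO set to 0% and bortezomib (9.2 uM final) to 100%. TMD8 cells were exposed to compound for 8 h in RPMI with 5% FBS.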

Sequence of Peroxisome proliferator-activated receptor alpha (Homo sapiens) (Q07869 whole entry, looked up, the tested form may be a part): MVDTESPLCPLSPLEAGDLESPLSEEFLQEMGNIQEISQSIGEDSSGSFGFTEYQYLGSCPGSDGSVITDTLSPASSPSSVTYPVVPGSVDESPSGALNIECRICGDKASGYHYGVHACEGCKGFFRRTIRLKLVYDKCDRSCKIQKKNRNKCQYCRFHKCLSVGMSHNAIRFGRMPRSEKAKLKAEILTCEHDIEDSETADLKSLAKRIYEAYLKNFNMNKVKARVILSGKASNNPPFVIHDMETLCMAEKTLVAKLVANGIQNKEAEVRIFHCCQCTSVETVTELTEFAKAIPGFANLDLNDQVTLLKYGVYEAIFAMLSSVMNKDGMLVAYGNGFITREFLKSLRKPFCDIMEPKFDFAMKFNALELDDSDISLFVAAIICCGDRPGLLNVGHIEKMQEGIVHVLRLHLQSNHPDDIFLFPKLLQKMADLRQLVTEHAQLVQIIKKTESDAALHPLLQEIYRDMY
Sequence of Tumor necrosis factor (Homo sapiens) (P01375 whole entry, looked up): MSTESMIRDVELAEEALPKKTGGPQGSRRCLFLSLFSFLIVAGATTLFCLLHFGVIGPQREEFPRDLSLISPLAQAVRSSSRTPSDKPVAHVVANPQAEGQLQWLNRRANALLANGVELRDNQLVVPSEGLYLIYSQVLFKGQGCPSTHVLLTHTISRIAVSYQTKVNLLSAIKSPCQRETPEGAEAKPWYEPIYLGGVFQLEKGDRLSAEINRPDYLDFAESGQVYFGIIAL
Sequence of Nuclear receptor ROR-gamma (Homo sapiens) (P51449 whole entry, looked up): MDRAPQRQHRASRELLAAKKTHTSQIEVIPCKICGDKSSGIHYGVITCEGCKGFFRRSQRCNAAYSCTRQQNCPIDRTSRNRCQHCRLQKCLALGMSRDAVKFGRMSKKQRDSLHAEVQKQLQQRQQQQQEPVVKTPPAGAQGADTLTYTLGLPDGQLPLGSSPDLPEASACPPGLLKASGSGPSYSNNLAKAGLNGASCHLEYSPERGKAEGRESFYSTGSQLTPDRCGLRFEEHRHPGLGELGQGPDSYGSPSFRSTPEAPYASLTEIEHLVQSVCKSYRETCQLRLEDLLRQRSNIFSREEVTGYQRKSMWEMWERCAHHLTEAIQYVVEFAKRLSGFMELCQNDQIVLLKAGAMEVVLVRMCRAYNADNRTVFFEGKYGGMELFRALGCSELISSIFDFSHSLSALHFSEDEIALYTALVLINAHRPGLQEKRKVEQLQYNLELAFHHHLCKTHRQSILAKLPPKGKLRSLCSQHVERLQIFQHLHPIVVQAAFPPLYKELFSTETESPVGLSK
Sequence of Tyrosine-protein kinase Yes (Homo sapiens) (P07947 whole entry, looked up): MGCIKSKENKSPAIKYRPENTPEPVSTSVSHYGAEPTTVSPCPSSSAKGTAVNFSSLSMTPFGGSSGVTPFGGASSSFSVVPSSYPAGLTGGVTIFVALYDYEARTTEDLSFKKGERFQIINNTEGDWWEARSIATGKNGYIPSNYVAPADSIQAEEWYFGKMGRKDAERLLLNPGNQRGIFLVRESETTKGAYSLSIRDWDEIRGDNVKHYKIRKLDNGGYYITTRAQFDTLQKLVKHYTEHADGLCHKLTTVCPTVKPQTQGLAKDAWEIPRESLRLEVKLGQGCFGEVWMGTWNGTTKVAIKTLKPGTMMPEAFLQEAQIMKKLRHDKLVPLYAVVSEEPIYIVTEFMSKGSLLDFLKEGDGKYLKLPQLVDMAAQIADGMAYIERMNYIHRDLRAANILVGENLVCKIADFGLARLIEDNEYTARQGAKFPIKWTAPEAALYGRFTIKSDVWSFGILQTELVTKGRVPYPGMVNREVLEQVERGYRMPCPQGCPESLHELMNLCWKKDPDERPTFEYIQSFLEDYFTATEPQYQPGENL
Sequence of Arylsulfatase A (Homo sapiens) (P15289 whole entry, looked up): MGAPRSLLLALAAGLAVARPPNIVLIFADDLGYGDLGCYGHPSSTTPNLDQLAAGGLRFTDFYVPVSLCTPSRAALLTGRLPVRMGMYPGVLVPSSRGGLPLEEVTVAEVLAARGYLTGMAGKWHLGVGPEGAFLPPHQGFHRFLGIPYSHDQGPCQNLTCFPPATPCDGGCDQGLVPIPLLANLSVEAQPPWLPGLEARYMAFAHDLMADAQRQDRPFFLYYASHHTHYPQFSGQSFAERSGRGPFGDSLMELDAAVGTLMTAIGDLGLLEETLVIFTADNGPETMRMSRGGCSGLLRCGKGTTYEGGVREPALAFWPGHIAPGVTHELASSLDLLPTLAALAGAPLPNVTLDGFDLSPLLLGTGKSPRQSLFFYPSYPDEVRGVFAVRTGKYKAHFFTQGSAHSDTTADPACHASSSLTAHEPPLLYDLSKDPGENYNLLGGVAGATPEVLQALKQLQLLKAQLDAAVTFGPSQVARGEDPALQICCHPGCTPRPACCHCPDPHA

With `O=C(O)[C@H](O)[C@@H](O)[C@H](O)[C@H](O)CO` the Potency [1] was “inactive”, the activation [2] was -5.45% (inactive) and the activation [3] was -0.169% (inactive). For the same compound, the max response [4] was -0.488% (inactive).
For `CCCOC(=O)c1ccc(O)cc1`, the activation [5] was -1.88% (inactive) and -2.94% (inactive) and -1.35% (inactive), the outcome [6] was “inactive” and the Potency [7] was “inactive”. The activation [3] was 3.41% (inactive) and 2.32% (inactive), the max response [4] was 0.116% (inactive) and 2.06% (inactive) and -4.76% (inactive) and the Potency [8] was “inactive”.
With `c1ccc2sc(SSc3nc4ccccc4s3)nc2c1` the Potency [1] was 26.6 µM (active), the activation [5] was 1.84% (inactive) and -0.504% (inactive) and the activation [2] was 3.06% (inactive) and 1.84% (inactive). For the same compound, the outcome [6] was “inactive”, the activation [3] was -0.44% (inactive) and 3.22% (inactive) and the max response [4] was -2.43% (inactive) and -7.65% (inactive). For the same compound, the Potency [8] was “inactive”.
In the case of `N=C1N=C(N)c2cc3ccccc3cc21`, the Potency [1] is reported as 16.8 µM (active), the Potency [5] is reported as 35.5 µM (active) and the Potency [9] is reported as 6.68 µM (active). For the same compound, the outcome [6] was “inactive”, the activation [3] was 12.9% (inactive) and the max response [4] was -3.58% (inactive). For the same compound, the Potency [8] was 59.6 µM (active).
For `CCCCCCCCCCCCCCCC(=O)OC(C)C`, the activation [5] was -1.99% (inactive), the activation [2] was 0.837% (inactive) and the max response [4] was 0.689% (inactive).
With `O=C(Nc1ccccc1)c1cc([N+](=O)[O-])ccc1Cl` the Potency [1] was 1.22 µM (active), the activation [5] was 4.29% (inactive) and the Potency [3] was 14.1 µM (active). The max response [4] was 0.605% (inactive).
In the case of `NCCO`, the Potency [1] is reported as “inactive”, the activation [5] is reported as -4.3% (inactive) and the outcome [6] is reported as “inactive”. For the same compound, the activation [3] was -0.695% (inactive), the max response [4] was -2.8% (inactive) and the Potency [8] was “inactive”.
With `COc1cc(CNC(=O)CCCC/C=C/C(C)C)ccc1O` the activation [5] was -1.8% (inactive) and -5.67% (inactive), the activation [2] was 0.091% (inactive) and 0.703% (inactive) and the Potency [9] was “inactive”. For the same compound, the Potency [10] was “inactive”, the outcome [6] was “inactive” and the activation [3] was -0.69% (inactive) and 1.8% (inactive). The max response [4] was -1.35% (inactive) and 5.82% (inactive).
For `CC(C)NCC(O)COc1cccc2ccccc12` (centres undefined), the Potency [1] was “inactive”, the activation [5] was -4.3% (inactive) and -0.33% (inactive) and the activation [2] was -0.327% (inactive) and 0.291% (inactive). For the same compound, the Potency [9] was “inactive”, the Potency [10] was “inactive” and the outcome [6] was “inactive”. The activation [3] was 1.27% (inactive) and 9.4% (inactive), the max response [4] was -1.25% (inactive) and -0.701% (inactive) and the Potency [8] was “inactive”. The Potency [11] was “inactive”.
With `CN1CC(=O)N/C1=N/C(=O)Nc1cccc(Cl)c1` the viability (% of control) [12] was 105%, the viability, percent of control [13] was 111% and the outcome [14] was “inactive”. The outcome [15] was “inactive” and the outcome [16] was “inactive”.
With `CN(C)c1ccc(N=NS(=O)(=O)O)cc1` the Potency [1] was 37.6 µM (active) and 24.3 µM (active), the activation [5] was -1.59% (inactive) and 15.3% (inactive) and the Potency [9] was 15 µM (active). The Potency [10] was 8.41 µM (active), the Potency [3] was 70.8 µM (active) and the activation [3] was 10.4% (inactive). For the same compound, the max response [4] was -7.89% (inactive) and -1.86% (inactive) and the Potency [8] was 5.96 µM (active).
For `O=c1cc(-c2ccccc2)oc2ccccc12`, the Potency [1] was 4.61 µM (active) and 5.45 µM (active), the activation [2] was -0.929% (inactive) and -1.54% (inactive) and the Potency [3] was 50.1 µM (active) and 44.7 µM (active). For the same compound, the max response [4] was 0.229% (inactive) and -0.923% (inactive).
With `C=CCc1cccc(/C=N/NC(=O)CN2CCN(Cc3ccccc3)CC2)c1O` the viability (% of control) [12] was 11.3%, the viability, percent of control [13] was 26% and the outcome [17] was “inactive”. The outcome [15] was “inactive” and the outcome [16] was “inactive”.
In the case of `CC1(C)S[C@@H]2[C@H](NC(=O)[C@H](N)c3ccccc3)C(=O)N2[C@H]1C(=O)O`, the activation [5] is reported as 1.65% (inactive), the outcome [6] is reported as “inactive” and the activation [3] is reported as 0.371% (inactive). The max response [4] was -1.69% (inactive).
In the case of `Nc1ccc([N+](=O)[O-])cc1O`, the activation [5] is reported as -1.9% (inactive) and 0.18% (inactive), the activation [2] is reported as 0.687% (inactive) and -0.798% (inactive) and the activation [3] is reported as 7.01% (inactive). The max response [4] was -5.57% (inactive) and -3.71% (inactive) and the Potency [8] was “inactive”.
With `S=c1[nH]c2ccccc2s1` the Potency [1] was 37.6 µM (active) and 27.3 µM (active), the activation [5] was -3.47% (inactive) and -2.03% (inactive) and the Potency [7] was “inactive”. The max response [4] was -10.8% (inactive) and -7.19% (inactive) and the Potency [8] was “inactive”.
In the case of `C=CCCCCCCCCC(=O)O`, the activation [5] is reported as -2.56% (inactive), the activation [2] is reported as -1.28% (inactive) and the activation [3] is reported as 1.9% (inactive). The max response [4] was 3.91% (inactive).
With `Nc1cc(-c2ccncc2)c[nH]c1=O` the Potency [1] was “inactive”, the activation [5] was -0.79% (inactive) and the activation [2] was -2.44% (inactive). The activation [3] was -0.684% (inactive) and the max response [4] was -1.14% (inactive).
